Potency, activity, negative = inhibition and activity change, negative = inhibition data for 35 compounds are collected here from PubChem BioAssay (Tox21).

Unmarked numbers belong to inactive results. Records with an inconclusive call do not appear. The source made the active and inactive calls. Calls come from the whole dose curve.

Assay [1] concerns the target Acetylcholinesterase (Homo sapiens) (UniProt P22303). The experiment in a line: Acetylcholinesterase (AChE) small molecule antagonists: colormetric cell-based qHTS assay (AID 1347395). Note: nearly all actives have a fitted effect of over 30% in size. Put shortly:
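Neuroblastoma line SH-SY5Y supplied the enzyme; cells were preincubated with compound for 30 min at 37 C and 5% CO2. Acetylthiocholine with DTNB was then added for 90 min at 37 C, and thiocholine was measured by colour.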
A general note: Quantitative high-throughput screening tests each substance at several concentrations.

Assay [2] shares this target. Briefly: Acetylcholinesterase (AChE) small molecule antagonists: enzyme-based qHTS assay (AID 1347397). Note: nearly all actives have a fitted effect of over 55% in size. Particulars: Potency: AChE enzyme activity inhibition; outcome: AChE enzyme activity inhibition. In outline:
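Colorimetric DTNB read-out of thiocholine released from acetylthiocholine by recombinant human AChE (50 mU/mL as dispensed). Compounds were preincubated 30 min at RT before substrate/DTNB addition, with a 10 min RT reaction.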

For assay [3] the target is unchanged. Briefly: Acetylcholinesterase (AChE) small molecule antagonists: fluorescence cell-based qHTS assay (AID 1347398). Note: nearly all actives have a fitted effect of over 50% in size. Particulars: Potency: AChE activity; outcome: AChE activity. In outline:
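SH-SY5Y, 2,000 cells/well, attached overnight; cmpd 30 min 37 C; acetylthiocholine/Thiolite Green cocktail 40 min RT; fluorescence Ex/Em 490/520 nm.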

Assay [4] has the same target. Briefly: Acetylcholinesterase (AChE) small molecule antagonists: enzyme-based qHTS assay with human liver microsomes (AID 1347399). Note: nearly all actives have a fitted effect of over 60% in size. The settings on record: Potency: qHTS inhibition; outcome: qHTS inhibition. Put shortly: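 Recombinant human AChE (50 mU/mL in the enzyme mix) and human liver microsomes (0.25 mg/mL final) were preincubated with compound and NADPH (0.25 mg/mL final) for 30 min at 37 C. Acetylthiocholine/DTNB was then added; thiocholine was read colorimetrically after 10 min at room temperature.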
% is set by controls: 0 for no effect and ±100 for the full control effect; potency is the fitted concentration of half-maximal effect.

Acetylcholinesterase (Homo sapiens), sequence (P22303 whole entry, looked up): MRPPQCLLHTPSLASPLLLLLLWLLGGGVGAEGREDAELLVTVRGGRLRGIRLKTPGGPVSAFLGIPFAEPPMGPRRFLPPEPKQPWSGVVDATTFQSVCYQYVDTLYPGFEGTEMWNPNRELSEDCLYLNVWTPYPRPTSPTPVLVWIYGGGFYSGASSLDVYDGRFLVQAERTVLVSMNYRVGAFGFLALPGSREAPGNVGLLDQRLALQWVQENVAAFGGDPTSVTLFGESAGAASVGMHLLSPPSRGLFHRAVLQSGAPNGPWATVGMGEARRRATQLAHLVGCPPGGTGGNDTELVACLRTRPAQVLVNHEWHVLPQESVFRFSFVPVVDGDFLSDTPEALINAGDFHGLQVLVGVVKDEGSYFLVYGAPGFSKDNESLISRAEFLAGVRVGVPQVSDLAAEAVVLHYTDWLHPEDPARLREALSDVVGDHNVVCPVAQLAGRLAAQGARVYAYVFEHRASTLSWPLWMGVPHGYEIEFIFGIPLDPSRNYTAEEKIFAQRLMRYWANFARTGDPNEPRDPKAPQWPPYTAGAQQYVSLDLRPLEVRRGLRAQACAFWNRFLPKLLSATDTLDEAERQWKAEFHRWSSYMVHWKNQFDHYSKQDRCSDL

Consider `CCN(CC)CCOc1ccc2c(c1)C(=O)c1cc(OCCN(CC)CC)ccc1-2`, for which the Potency in assay [1] is 0.776 µM (active); in assay [2], 1.55 µM (active); in assay [3] it was 0.55 µM (active); in assay [4], 5.49 µM (active).

On to `O=C(Nc1cccc([N+](=O)[O-])c1)c1cc2ccccc2cc1O`, for which the Potency result in assay [1], in assay [2], in assay [3] and in assay [4] was “inactive” throughout.

`C[C@H]1O[C@@H](O[C@H]2CC[C@@]3(C)[C@H](CC[C@@H]4[C@@H]3C[C@@H](O)[C@]3(C)[C@@H](C5=CC(=O)OC5)CC[C@]43O)C2)C[C@H](O)[C@@H]1O[C@H]1C[C@H](O)[C@H](O[C@H]2C[C@H](O)[C@H](O[C@@H]3O[C@H](CO)[C@@H](O)[C@H](O)[C@H]3O)[C@@H](C)O2)[C@@H](C)O1`: the Potency entry in assay [1], in assay [2], in assay [3] and in assay [4] was “inactive” each time.

For `Cc1cc(C)c(NC(=O)CN(CC(=O)O)CC(=O)O)c(C)c1Br`, the Potency result in assay [1], in assay [2], in assay [3] and in assay [4] was “inactive” in each case.

With `BrCCCCCBr`, the Potency entry in assay [1], in assay [2], in assay [3] and in assay [4] was “inactive” in each case.

For `CCCCCCCCCC(=O)N(C)C`, the Potency entry in assay [1], in assay [2], in assay [3] and in assay [4] was “inactive” throughout.

As for `CC(C)OC(=O)C(C)N(C(=O)c1ccccc1)c1ccc(F)c(Cl)c1` (stereo not given), the Potency entry in assay [1], in assay [2], in assay [3] and in assay [4] was “inactive” in each case.

Take `NC(=O)Nc1ccccc1`: the Potency result in assay [1], in assay [2], in assay [3] and in assay [4] was “inactive” in each case.

Consider `CCCCCCCCSCc1cc(C)c(O)c(CSCCCCCCCC)c1`, for which the Potency result in assay [1], in assay [2], in assay [3] and in assay [4] was “inactive” each time.

As to `C=CC(C)C#N` (stereo not given), the Potency entry in assay [1], in assay [2], in assay [3] and in assay [4] was “inactive” throughout.

Regarding `O=S(=O)(O)c1cc(O)c2ccc(Nc3ccccc3)cc2c1`, the Potency entry in assay [1], in assay [2], in assay [3] and in assay [4] was “inactive” in each case.

Take `CCOC(=O)c1cnc2c(cnn2CC)c1NN=C(C)C`: the Potency entry in assay [1], in assay [2], in assay [3] and in assay [4] was “inactive” each time.

On to `Cc1[nH]cnc1-c1ccc(Cl)cc1`, for which the Potency result in assay [1], in assay [2], in assay [3] and in assay [4] was “inactive” throughout.

In the case of `Oc1ccc(Nc2ccccc2)cc1`, the Potency result in assay [1], in assay [2], in assay [3] and in assay [4] was “inactive” each time.

On to `CCCCC(=O)O[C@]1(C(=O)CO)[C@H](C)C[C@H]2[C@@H]3CCC4=CC(=O)C=C[C@]4(C)[C@@]3(F)[C@@H](O)C[C@@]21C`, for which the Potency result in assay [1], in assay [2], in assay [3] and in assay [4] was “inactive” throughout.

For the compound `CN1CCN(C(=O)C2CCCCC2)CC1`, the Potency result in assay [1], in assay [2], in assay [3] and in assay [4] was “inactive” throughout.

With `O=S(=O)(O)c1ccc2c(N=Nc3ccc(S(=O)(=O)O)c4ccccc34)c(O)c(S(=O)(=O)O)cc2c1`, the activity, negative = inhibition in assay [1] was -0.661% [at 10.5 µM]. Besides, the activity change, negative = inhibition was 1.09% [at 10.5 µM] in assay [2], 5.15% [at 10.5 µM] in assay [3] and 1.78% [at 10.5 µM] in assay [4].

For `C/C=C/C(=O)CC`, the activity, negative = inhibition in assay [1] was 0.402% [at 23.6 µM]. Besides, the activity change, negative = inhibition is 0.0718% [at 23.6 µM] in assay [2], -7.93% [at 23.8 µM] in assay [3] and -3.23% [at 23.6 µM] in assay [4].

Consider `CC(=O)SCC(CC(=O)c1ccc(C)cc1)C(=O)O` (stereo not given), for which the Potency entry in assay [1], in assay [2], in assay [3] and in assay [4] was “inactive” in each case.

Take `CC(=N\O)/C(C)=N/O`: the Potency entry in assay [1], in assay [2], in assay [3] and in assay [4] was “inactive” in each case.

For `CC=O`, the Potency is 41.8 µM (active) in assay [1], 74.3 µM (active) in assay [2] and 26.4 µM (active) in assay [3]. The Potency entry in assay [4] was “inactive”.

As to `Clc1nc2ccccc2nc1Cl`, the Potency entry in assay [1], in assay [2], in assay [3] and in assay [4] was “inactive” in each case.

Consider `CCCCCCCCCCCl`, for which the Potency entry in assay [1], in assay [2], in assay [3] and in assay [4] was “inactive” each time.

Take `Clc1cccnc1`: the Potency result in assay [1], in assay [2], in assay [3] and in assay [4] was “inactive” each time.

For `NCCCN1CCOCC1`, the Potency entry in assay [1], in assay [2], in assay [3] and in assay [4] was “inactive” throughout.

With `CCCCCCCCCC(C)=O`, the Potency result in assay [1], in assay [2], in assay [3] and in assay [4] was “inactive” in each case.

For the compound `CCOC(=O)CC(=O)C(=O)OCC`, the Potency entry in assay [1], in assay [2], in assay [3] and in assay [4] was “inactive” in each case.

As for `NCC1(Cc2noc(=O)[nH]2)CCCCC1`, the Potency result in assay [1], in assay [2], in assay [3] and in assay [4] was “inactive” in each case.

As to `O=C[C@H](O)[C@@H](O)[C@H](O)[C@H](O)CO`, the Potency entry in assay [1], in assay [2], in assay [3] and in assay [4] was “inactive” each time.

As to `Cc1nc(C)c(C)nc1C`, the Potency entry in assay [1], in assay [2], in assay [3] and in assay [4] was “inactive” in each case.

For the compound `[Cl][Eu]([Cl])[Cl]`, the Potency result in assay [1], in assay [2], in assay [3] and in assay [4] was “inactive” throughout.

As for `O=C(O)CCCCCCCCCCCBr`, the Potency result in assay [1], in assay [2], in assay [3] and in assay [4] was “inactive” throughout.

For `CCCCNC1CC(C)(C)NC(C)(C)C1`, the Potency result in assay [1], in assay [2], in assay [3] and in assay [4] was “inactive” in each case.

Regarding `COc1cc2nc(N(C)CCCNC(=O)C3CCCO3)nc(N)c2cc1OC` (stereo not given), the Potency was 17.4 µM (active) in assay [1], 24.5 µM (active) in assay [2] and 15.5 µM (active) in assay [3]. Besides, the Potency result in assay [4] is “inactive”.

As to `O=C(CO)[C@@H](O)[C@H](O)[C@@H](O)CO`, the Potency entry in assay [1], in assay [2], in assay [3] and in assay [4] was “inactive” throughout.
